Data on 14 molecules can be found in PubChem BioAssay (NCI).

Compounds without any hit were thinned out: in the full panel of roughly 83,000, 20% have a hit.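 Treatment: one concentration, 48 hours, 96-well format. Scoring: percent growth, with anything below 10 considered active.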 Unmarked numbers belong to inactive results. Active and inactive are the calls of the source.

Test systems include T-47D breast; BT-549 breast; MDA-MB-435 melanoma; SW-620 colon; MCF7 breast; HCT-116 colon; HCC-2998 colon; KM12 colon.
What all share (assay): NCI-60 one-dose screen, 48 h (100 = growth as untreated, 0 = no growth, -100 = all killed)
Holding throughout (conditions): 10 µM unless noted

Regarding `Cc1ccc([C@@H]2C[C@H](O)Cc3ccccc3N2)s1`, the growth was 99.1% with T-47D breast; 110% in the experiment on BT-549 breast; 103% with MDA-MB-435 melanoma; 101% in the experiment on SW-620 colon; 107% with MCF7 breast; 116% in the experiment on HCT-116 colon. Further, the figures for the growth in the experiment on HCC-2998 colon and in the experiment on KM12 colon were 101% and 109%, respectively.

In the case of `COc1ccc(-n2nnnc2-c2cn[nH]c2C(F)(F)F)cc1`, the growth with T-47D breast was 77.8%; in the experiment on BT-549 breast it was 85.5%; with MDA-MB-435 melanoma, 98.1%; with SW-620 colon, 94.6%; in the experiment on MCF7 breast it was 111%; in the experiment with HCT-116 colon, 97%. Also, the growth was 78.9% in the experiment on HCC-2998 colon and 101% with KM12 colon.

Turning to `O=C(N/N=C/c1ccccc1Cl)c1cccc2ccccc12`, the growth in the experiment with T-47D breast is 98.5%; with BT-549 breast, 117%; with MDA-MB-435 melanoma, 105%; in the experiment on SW-620 colon, 105%; with MCF7 breast, 90.9%; with HCT-116 colon, 102%. Further, the growth in the experiment with HCC-2998 colon is 110%; with KM12 colon, 97.3%.

Consider `COc1cc2ncnc(-n3ncc4cc(NC(=O)Nc5ccc(Cl)c(Cl)c5)ccc43)c2cc1OC`, for which the growth was -0.727% (active) with T-47D breast; -26.9% (active) with BT-549 breast; -31.1% (active) in the experiment with MDA-MB-435 melanoma; -32.4% (active) in the experiment on SW-620 colon; -34.8% (active) in the experiment with MCF7 breast; 23.9% in the experiment with HCT-116 colon. In addition, the growth in the experiment with HCC-2998 colon was 15.4%; with KM12 colon it was 0.483% (active).

Take `CC(C)OCC1CO1` (configuration not stated): the growth in the experiment with T-47D breast is 104%; in the experiment with BT-549 breast it was 106%; in the experiment on MDA-MB-435 melanoma it was 102%; in the experiment with SW-620 colon it was 96.4%; in the experiment with MCF7 breast it was 99.6%; with HCT-116 colon it was 100%. Also, the values for the growth with HCC-2998 colon and with KM12 colon were 120% and 98.3%, respectively.

For the molecule `COc1cc2ncnc(-n3ncc4cc(NC(=O)Nc5ccccc5)ccc43)c2cc1OC`, the growth with T-47D breast was -7.28% (active); with BT-549 breast, 24.9%; in the experiment with MDA-MB-435 melanoma, 31.6%; in the experiment with SW-620 colon, 49.5%; in the experiment on MCF7 breast, -20.3% (active); in the experiment on HCT-116 colon, 6.38% (active). For the same molecule, the growth in the experiment on HCC-2998 colon was 34.1%; in the experiment on KM12 colon it was 4.62% (active).

With `C[C@]12CC[C@H]3[C@@H](CC[C@H]4C[C@@H](O)CC[C@@]43C)[C@@H]1CC(=O)C2`, the growth is 106% in the experiment with T-47D breast; 103% with BT-549 breast; 116% in the experiment with MDA-MB-435 melanoma; 103% with SW-620 colon; 124% with MCF7 breast; 99.3% in the experiment with HCT-116 colon. The figures for the growth in the experiment with HCC-2998 colon and in the experiment with KM12 colon were 101% and 108%, respectively.

As to `Cc1nc2ccccc2c(=O)n1-c1cccc(OCc2cn(-c3cccc(O)c3)nn2)c1`, the growth with T-47D breast is 68.4%; in the experiment on BT-549 breast it was 99.8%; with MDA-MB-435 melanoma it was 108%; in the experiment on SW-620 colon, 104%; with MCF7 breast it was 94.3%; with HCT-116 colon, 95.2%. In addition, the growth is 103% with HCC-2998 colon and 95.2% in the experiment with KM12 colon.

For `O=C(O)/C(Br)=C/c1c[nH]c2ccc(Br)cc12`, the growth was 184% with T-47D breast; 121% in the experiment on BT-549 breast; 117% in the experiment with MDA-MB-435 melanoma; 110% with SW-620 colon; 137% in the experiment on MCF7 breast; 98.2% in the experiment on HCT-116 colon. The growth in the experiment on HCC-2998 colon was 94.2%; in the experiment on KM12 colon, 103%.

In the case of `C[C@@H](c1ccc2c(c1)[nH]c1ccc(Cl)cc12)c1nc2ccccc2[nH]1`, the growth with T-47D breast was 62.3%; with BT-549 breast it was 83.4%; in the experiment on MDA-MB-435 melanoma, 103%; in the experiment on SW-620 colon it was 95.2%; with MCF7 breast, 27.6%; with HCT-116 colon, 93.5%. The growth in the experiment on HCC-2998 colon was 100%; in the experiment with KM12 colon it was 90.7%.

Take `CN(CCC#N)c1ccc(/C=C(\C#N)c2cccc(C(F)(F)F)c2)cc1`: the growth is 56.7% with T-47D breast; 60.1% in the experiment on BT-549 breast; 1.34% (active) with MDA-MB-435 melanoma; 40.4% in the experiment with SW-620 colon; 34.2% in the experiment on MCF7 breast; 57.6% in the experiment with HCT-116 colon. Moreover, the growth in the experiment with HCC-2998 colon was 78.5%; in the experiment with KM12 colon, 38.5%.

Consider `Oc1ccc(CN(Cc2ccc(C(F)(F)F)cc2)Cc2ccc(O)c3ncccc23)c2cccnc12`, for which the growth in the experiment on T-47D breast is 20.2%; in the experiment on BT-549 breast it was 32.9%; with MDA-MB-435 melanoma it was 31.4%; in the experiment with SW-620 colon, 18.1%; in the experiment on MCF7 breast it was 13.7%; in the experiment on HCT-116 colon, 18%. Moreover, the growth in the experiment on HCC-2998 colon is 34.1%; with KM12 colon it was 18.8%.

Consider `CCCCCCCCCCC1OC(C)CC(C)O1` (configuration not stated), for which the growth with T-47D breast was 88.7%; in the experiment with BT-549 breast, 101%; in the experiment on MDA-MB-435 melanoma it was 107%; with SW-620 colon, 103%; in the experiment on MCF7 breast it was 98.6%; in the experiment with HCT-116 colon, 97.3%. The growth in the experiment with HCC-2998 colon was 101%; in the experiment on KM12 colon, 103%.

For `C[n+]1c2ccccc2c(Nc2ccc(NS(=O)(=O)CCCCN=C(N)N)cc2)c2ccc(N)cc21`, the growth in the experiment on T-47D breast was 21.9%; in the experiment with BT-549 breast, 88.7%; in the experiment with MDA-MB-435 melanoma it was 87.8%; in the experiment on SW-620 colon, 59.1%; in the experiment with MCF7 breast, 19.7%; with HCT-116 colon it was 37.3%. The results for the growth in the experiment with HCC-2998 colon and with KM12 colon were 40.6% and 42.3%, respectively.
